# Bioassay records deposited in PubChem by The Scripps Research Institute Molecular Screening Center.
# This is a sample that favours compounds with a hit; in the whole collection about 3.5% have one here.
# TEAD-YAP inh = TEAD-YAP interaction inhibition; AID 1259422; HEK-TIYL cells, TEAD-Gal4/YAP UAS-luciferase luminescence; inhibition, % at 9.12 µM; 640,000 tested, 1.4% active; in the data active = inhibition above about 32%
# GPR151 ag = human GPR151 activation; PathHunter beta-arrestin GPR151 cells, luminescence; activation, % at 11.2 µM; 650,000 tested, 1% active; AID 1508602; in the data active = activation above about 4.9%
# MITF primary = inhibitors of human MITF; O75030; AlphaScreen MITF homodimerization, bead proximity signal; inhibition, % at 2.6 µM; 650,000 tested, 0.91% active; AID 1259374; in the data active = inhibition above about 50%
# Target sequence (O75030 whole entry, looked up): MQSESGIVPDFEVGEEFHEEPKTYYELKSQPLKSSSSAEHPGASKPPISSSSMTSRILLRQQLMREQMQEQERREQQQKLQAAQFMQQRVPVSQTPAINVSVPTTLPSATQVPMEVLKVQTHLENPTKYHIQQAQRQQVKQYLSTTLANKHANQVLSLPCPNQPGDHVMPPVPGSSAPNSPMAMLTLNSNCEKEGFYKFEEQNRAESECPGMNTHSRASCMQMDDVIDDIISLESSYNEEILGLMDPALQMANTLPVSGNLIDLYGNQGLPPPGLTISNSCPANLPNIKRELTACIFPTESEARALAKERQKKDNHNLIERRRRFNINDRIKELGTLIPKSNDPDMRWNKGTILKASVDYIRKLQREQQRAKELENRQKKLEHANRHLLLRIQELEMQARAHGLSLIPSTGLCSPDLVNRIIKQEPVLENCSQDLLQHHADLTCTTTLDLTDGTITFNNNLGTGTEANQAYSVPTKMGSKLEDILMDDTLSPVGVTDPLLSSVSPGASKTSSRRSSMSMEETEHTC
# FBW7 act = human FBW7 E3 ligase activation, primary screen; AlphaScreen FBW7–phospho-cyclin E peptide binding, activator screen; normalized activity (activation), % at 26.1 µM; 650,000 tested, 0.13% active; in the data active = normalized activity above about 1.9%;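 note: purified mutant Fbw7 with reduced substrate affinity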
# A number is an active result; . = inactive; ! = a repeat was not active.
SMILES,TEAD-YAP inh,GPR151 ag,MITF primary,FBW7 act
CCN(CC)CCn1c2ccccc2n2cc(-c3ccc(Cl)cc3)nc12,.,.,.,4.3
Cc1cnc(C)c(-c2ccc3c(c2)CC(CNC(=O)c2cc(C)[nH]n2)O3)n1 (stereo unspecified),.,.,.,.
CN1CCN(c2ccc(-c3cccc(Cl)c3)cn2)CC1,54,.,.,.
O=C(Nc1ccc(-c2ccccc2)cc1)c1ccccn1,63.6,.,.,.
Cc1cc2c(cc1C)n(C1CC(=O)C3OCC1O3)c(=S)n2Cc1ccccc1Cl (stereo unspecified),48,.,.,.
O=C(CCC1CCCN(C(=O)CC2CCCCC2)C1)N1CCN(c2ccccn2)CC1 (stereo unspecified),.,.,.,.
O=C(CCN1CCCC1)Nc1ccccc1Cl,.,.,.,.
CC(C)NCC(O)CNC(C)C1COc2ccccc2O1 (stereo unspecified),.,.,.,.
COc1c[nH]c(C(=O)NCc2ccc(C)cc2)cc1=O,.,.,.,.
CCOc1ccccc1C1C(C#N)=C(SCC(N)=O)NC(C)=C1C(=O)Nc1ccccc1 (stereo unspecified),.,.,.,.
CC(=O)c1cccc(-c2nc(NCc3nc4ccccc4[nH]3)c3ncn(-c4ccsc4)c3n2)c1,69,.,.,.
COC(=O)C(=NNc1ccc2c(c1)OCCO2)C(=O)OC,80,.,.,.
CCN(CC)c1nc(NCc2nc3ccccc3[nH]2)nc(N2CCN(c3ccccn3)CC2)n1,34,.,.,.
CN(C)c1ccc(/C=C/CN2CCN(Cc3ccc4c(c3)OCO4)CC2)cc1,.,.,68,.
CCCN1CCc2nc(NC(=O)c3sc4ccccc4c3Cl)sc2C1,34,.,.,.
CCCCOc1ccc2c3c(c(=O)oc2c1)CCC3,.,.,.,.
CCOCCn1cnc2sc(C(=O)Nc3nc4ccccc4s3)c(C)c2c1=O,49,.,.,.
CC(C)(C)CC(=O)N1CCc2cc(-c3csc(NC(=O)c4cccnc4)n3)ccc21,35.8,.,.,.
Cc1cc(C)c2c(c1)cc(CN(C(=O)c1cccnc1)C1CCCCC1)c1nnnn12,.,.,.,.
CC1CC(=O)N(CC(=O)NCCc2ccccc2)c2ccccc2S1 (stereo unspecified),.,.,.,.
CCOC(=O)C(C)Sc1nnc(NC(=O)CCCl)s1 (stereo unspecified),.,.,.,3.4
S=c1[nH]nc(-c2ccccc2)n1/N=C/C=C/c1ccco1,.,.,.,.
OCC1CCCN1c1cc(NCCc2ccc(O)cc2)ncn1 (stereo unspecified),47.9,.,.,.
C=CCNC(=S)N/N=C(\C)c1ccccn1,89,.,60,.
CCC(C)N(C(=O)c1cccc([N+](=O)[O-])c1)C(C)CC (stereo unspecified),.,.,.,2.0
SMILES,TEAD-YAP inh,GPR151 ag,MITF primary,FBW7 act
Nc1nc(SCC(=O)NC2CCCCC2)nc2sc3c(c12)CCCC3,53,.,.,.
O=C1C(=O)N(Cc2ccc(Br)cc2)c2ccc([N+](=O)[O-])cc21,33,.,.,.
CC(C)CC(=O)Nc1ccnn1C1CCN(CC2=CC[C@H]3C[C@@H]2C3(C)C)CC1,.,.,.,.
O=[N+]([O-])c1ccc(S(=O)(=O)N2CCN(C3CCCCCC3)CC2)cc1,.,.,.,.
O=C(c1ccccc1)c1conc1C(=O)c1ccc(Br)cc1,.,.,.,.
CCOC(=O)c1ccccc1NC(=O)/C(C#N)=C/c1c[nH]c2ccccc12,.,.,.,.
O=C(CCCc1ccccc1)Nc1ccccc1,.,.,.,.
CCCCc1ccc(NC(=O)CSc2ncccn2)cc1,.,.,.,.
CCOC(=O)C1CCCN(CN2C(=S)SC3=NC(=O)CCCN32)C1 (stereo unspecified),.,.,.,.
O=C(c1ccc(F)cc1)c1ccc(-c2nc3ccccc3nc2-c2ccccc2)cc1,.,.,.,.
Cc1nc(C)n(-c2ccc(Nc3cc(-n4cc(C)c(Nc5ccccc5)n4)ccn3)cc2)n1,.,.,.,1.9
O=C(/C=C/c1ccc(-c2ccc(Br)cc2)o1)c1ccco1,.,.,.,.
COc1ccc(-c2nnc3n2N=C(c2ccc(C)cc2)CS3)cc1,51.6,.,.,.
CC(=O)c1ccc(Oc2ccc(-c3cnc4ccccc4n3)cc2[N+](=O)[O-])cc1,.,.,.,.
COc1cccc(C=O)c1OC(=O)c1ccc2ccccc2c1,.,.,.,.
c1cnc(Nc2nccc(Nc3ccc(N4CCOCC4)cc3)n2)cn1,.,.,.,.
CC(C)(C#CCN1CCCCC1)OCCC#N,.,.,.,.
COc1ccc(/C(C)=N/Nc2nc(-c3cccnc3)nc3ccccc23)cc1OC,33,.,.,.
CCN(CC)c1ccc2nc3c4ccccc4c(=O)cc-3oc2c1,34.4,.,.,.
Cn1c(-c2ccccc2)c(C(C[N+](=O)[O-])c2ccc(C(F)(F)F)cc2)c2ccccc21 (stereo unspecified),.,.,.,.
COc1ccc(OC)c(NC(=O)CSc2nnc(-c3ccccc3)n2-n2cccc2)c1,.,.,.,.
O=C(Cc1cn(-c2ccc(Oc3ccccc3)nn2)c2ccccc12)NCc1ccccc1,.,.,.,.
Cc1c(N=Nc2ccc([N+](=O)[O-])cc2S(=O)(=O)O)co[n+]1[O-],.,.,.,.
O=C(Nc1ccc2c(c1)CN(C(=O)c1ccco1)CC2)c1cccc2ccccc12,44.7,.,.,.
c1ccc(Nc2nc(N3CCCCC3)c3ccccc3n2)cc1,41.9,.,.,.
SMILES,TEAD-YAP inh,GPR151 ag,MITF primary,FBW7 act
CC(=O)Nc1ccc(Nc2nc(Nc3ccc(N4CCOCC4)cc3)nc3c2ncn3-c2ccsc2)cc1,38.0,.,.,.
Cc1nc2c3ccccc3nc(SCC(=O)Nc3cc(C)[nH]n3)n2n1,56,.,.,.
CCOc1ccc(/C=N/NC(=O)CNc2cccc3ccccc23)cc1,.,.,.,.
Cc1ccc(/C=N/NC(=O)CNC(=O)c2ccccc2Br)cc1,46.8,.,.,.
CCOc1ccccc1CN1CCN(Cc2cnc(SC)nc2)CC1CCO (stereo unspecified),.,.,.,.
O=c1[nH]c(/C=C/c2ccc3c(c2)OCO3)nc2ccccc12,56,.,.,.
COc1ccc(C(=O)N/N=C\c2ccc(Br)cc2)cc1OC,40.2,.,.,.
O=C(NC(=S)NNC(=O)c1cc2ccccc2cc1O)c1ccco1,35,.,.,.
Oc1cccc(/C=N/NC(=S)Nc2cccnc2)c1O,40,.,112,.
